Most compounds without a hit are left out; they make up all but 10% or so of the library.
FLuc inh = Firefly luciferase inhibition profiling of diverse chemical library using quantitative high-throughput screening; Luciferin 4-monooxygenase (Photinus pyralis), P08659; purified P. pyralis luciferase, luminescence, biochemical; Potency, µM (doses to about 115 µM), most hits filed as inhibitors; 76,000 tested, 2.5% active; also: % is scaled to controls: 0 for no effect and ±100 for the full control effect; nearly all actives have a fitted effect of over 65% in size
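Luminescence read by CCD imager after adding enzyme (10nM final) to wells holding compound, titrated in qHTS. Substrates 10uM each D-luciferin and ATP; buffer 50mM Tris acetate pH 7.5, 10mM Mg acetate, Tween-20, BSA.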
3T3 cytotox = Cytotoxic Profiling in NIH 3T3 Cell Line of Diverse Libraries Using Quantitative High-Throughput Screening; NIH 3T3 viability, CellTiter-Glo ATP luminescence, 48-72 h; Potency, µM (series often up to 96.7 µM), for inactives: top-dose activity change, negative = cytotoxicity, hits mostly inhibitors; 94,000 tested, 4.3% active; AID 1345082, 2018; also: % is scaled to controls: 0 for no effect and ±100 for the full control effect; nearly all actives have a fitted effect of over 55% in size
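Viability of NIH 3T3 cells after 48 or 72 hr compound treatment at 37 °C was assessed by CellTiter-Glo, with luminescence imaged following a 10 min room-temperature step.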
HEK293 tox = Cytotoxic Profiling in HEK 293 Cell Line of Diverse Libraries Using Quantitative High-Throughput Screening; Potency, µM (highest dose often 115 µM), without a hit: at the highest dose activity change, negative = cytotoxicity, hits mostly inhibitors; AID 1345083, 2018; HEK 293 viability, ATP luminescence (CellTiter-Glo), 48-72 h; 94,000 tested, 6.6% active; also: % is scaled to controls: 0 for no effect and ±100 for the full control effect; nearly all actives have a fitted effect of over 60% in size
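Cytotoxicity was scored by loss of ATP-coupled luminescence (CellTiter-Glo) in HEK 293 cells. Compound treatment ran 48 or 72 hr at 37 degree Celsius, 5% CO2, 95% humidity.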
NPR1 antag = Natriuretic polypeptide receptor (hNpr1) antagonism - Primary qHTS; AID 1347048, 2019; HEK293 hNpr1 GloSensor cGMP, ANP-stimulated luminescence; Potency, µM (doses to about 46.3 µM), for the others: top-dose activity change, negative = inhibition, actives largely listed as inhibitors; Atrial natriuretic peptide receptor 1 (Homo sapiens), P16066; 76,000 tested, 1.6% active; calls by dose curve; also: % is scaled to controls: 0 for no effect and ±100 for the full control effect; nearly all actives have a fitted effect of over 60% in size
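HEK293 cells stably expressing human Npr1 and cGMP GloSensor pGS-40F, loaded 2 h with 2% GloSensor reagent, given compound 30 min at room temperature. Luminescence read before and 20 min after 0.1 nM hNppA.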
GPT2 inh = Primary qHTS assay for inhibitors of Glutamate pyruvate transaminase 2 (GPT2); Alanine aminotransferase 2 (Homo sapiens), Q8TD30; Recombinant GPT2, coupled pyruvate oxidase/HRP Amplex Red fluorescence; Potency, µM (series often up to 57.7 µM), for the others: top-dose activity change, negative = inhibition, actives largely listed as inhibitors; 100,000 tested, 0.25% active; also: % is scaled to controls: 0 for no effect and ±100 for the full control effect; nearly all actives have a fitted effect of over 60% in size
Target sequence (Q8TD30 whole entry, looked up): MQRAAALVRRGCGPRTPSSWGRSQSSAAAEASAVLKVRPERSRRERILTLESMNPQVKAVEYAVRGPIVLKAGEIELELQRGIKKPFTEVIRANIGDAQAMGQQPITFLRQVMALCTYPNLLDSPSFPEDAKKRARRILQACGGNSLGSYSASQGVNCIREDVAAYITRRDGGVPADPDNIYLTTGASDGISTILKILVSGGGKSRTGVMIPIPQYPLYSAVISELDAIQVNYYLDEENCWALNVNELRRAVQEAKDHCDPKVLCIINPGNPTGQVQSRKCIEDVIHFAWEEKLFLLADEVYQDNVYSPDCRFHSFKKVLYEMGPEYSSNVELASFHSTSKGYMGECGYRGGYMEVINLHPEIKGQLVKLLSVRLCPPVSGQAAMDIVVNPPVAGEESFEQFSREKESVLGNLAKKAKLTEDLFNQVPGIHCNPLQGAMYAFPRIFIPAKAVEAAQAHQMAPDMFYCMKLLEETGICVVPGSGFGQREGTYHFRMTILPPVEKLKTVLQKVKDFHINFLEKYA
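Fluorescence read-out: pyruvate from GPT2 turnover coupled to pyruvate oxidase, HRP and Amplex Red (0.2mM ThPP, 0.2U/mL PO and HRP, 50uM Amplex final). Substrates 250uM a-KG, 2mM L-alanine; enzyme 10ng/uL; 30 min RT.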
NPR1 antag cnf = Natriuretic polypeptide receptor (hNpr1) antagonism - Confirmation | Potency, µM (top dose mostly 57.6 µM), inactives show top-dose activity change, negative = inhibition, actives largely listed as inhibitors | 1,400 tested, 76% active | AID 1347044, 2019 | shares compounds with NPR1 antag | HEK293 hNpr1 cGMP GloSensor luminescence, ANP-stimulated; calls by dose curve; also: nearly all actives have a fitted effect of over 70% in size
Npr2 selectivity = Natriuretic polypeptide receptor (hNpr2) antagonism - Subtype selectivity assay; 1,400 tested, 67% active; HEK293 hNpr2 GloSensor cGMP luminescence, CNP-stimulated; Potency, µM (series often up to 57.6 µM), for the others: at the highest dose activity change, negative = inhibition, hits mostly inhibitors; shares compounds with NPR1 antag; AID 1347046, 2019; calls by dose curve; also: nearly all actives have a fitted effect of over 70% in size
FLuc inh counter = Natriuretic polypeptide receptor (hNpr1) antagonism - Confirmation firefly luciferase (FLuc) inhibition counterscreen | shares compounds with NPR1 antag | purified FLuc enzyme, luminescence, Km substrate | Potency, µM (doses to about 57.6 µM), without a hit: at the highest dose activity change, negative = inhibition, most hits filed as inhibitors | 1,400 tested, 0.7% active; also: 0% is about no effect
GloSensor cGMP = Natriuretic polypeptide receptor (hNpr1) antagonism - Counterscreen GloSensor control cell line. shares compounds with NPR1 antag. HEK293 GloSensor cGMP, SNP-stimulated, luminescence. Potency, µM (top dose mostly 57.6 µM), inactives show top-dose activity change, negative = inhibition, hits mostly inhibitors. 1,400 tested, 69% active; calls by dose curve; also: % is scaled to controls: 0 for no effect and ±100 for the full control effect; nearly all actives have a fitted effect of over 70% in size
* = called active by the depositor; i = inactive; ? = inconclusive; . = not tested or not shown; [ ] = another dose, or the depositor's remark. Unless noted, calls follow the shape of the dose curve; as a rule, active = well fitted curve in the direction sought with a large enough effect; inconclusive = small, poorly fitted or top-dose-only effect, or another doubt; inactive = no such curve, though single readings can be large; an effect the other way counts as inactive or inconclusive. Potency is read from the fitted curve at half-maximal effect.

SMILES | FLuc inh | 3T3 cytotox | HEK293 tox | NPR1 antag | GPT2 inh | NPR1 antag cnf | Npr2 selectivity | FLuc inh counter | GloSensor cGMP
CCC(=O)N1CCC(Cn2c(C)cnc2C2CC2)CC1 | i | i | -4% | 4% | ? | . | . | . | .
O=C(C[C@@H]1CCNC[C@@H]1Cc1cc(CN2CCCCC2)on1)N1CCN(c2ccccc2)CC1 | i | ? | ? | 1% | -24% | . | . | . | .
COc1ccc(CC(=O)N2CC[C@H](CO)[C@H](O)C2)c(OC)c1 | i | i | -4% | 1% | -6%[11.5 µM] | . | . | . | .
N#Cc1ccc(CN2CCc3nc(C(=O)NCc4cccc(F)c4)oc3CC2)cc1 | i | ? | ? | ? | 0%[88.5 µM] | 40µM* | ? | 3%[86.2 µM] | 31µM*
CN(CC1CCOC1)C(=O)Nc1ccccc1F (centres undefined) | i | i | 12% | 1% | i | . | . | . | .
COC(=O)CCNC(=O)C1c2ccccc2C(=O)N(C2CCCC2)C12CCCCC2 (centres undefined) | i | ? | ? | -1% | i | . | . | . | .
CCO[C@H]1CN(C(=O)c2cc(N3CCCCC3)ccc2Cl)C[C@@H]1O | i | -19% | -13% | 0% | i | . | . | . | .
COc1ccc(CN2CCn3c(nn(-c4ccc(OC)cc4)c3=O)C2)cc1 | . | -15% | -5% | . | -7% | . | . | . | .
Cc1cc(OCCN2CCOCC2)c(C)c2c1CC[C@@H]([C@H](C)C(=O)N1CCCCC1)C2 | i | ? | 20µM* | 18µM* | -19%[88.5 µM] | 40µM* | 35µM* | 2%[86.2 µM] | ?
COCCNc1c(-c2noc(C)c2C(=O)Nc2ccc(Cl)cc2)cnn1C | i | ? | ? | -1%[70.6 µM] | 0%[88.5 µM] | . | . | . | .
COc1ccc(CC(=O)NC2CCCN(c3cc(-c4ccc(Cl)cc4)[nH]n3)C2)cc1OC (centres undefined) | i | ? | 22µM* | 11µM* | -19% | 24µM* | 15µM* | 1% | 24µM*
CCn1nc(C(C)C)cc1C(=O)N1C[C@@H]2CCN(C)C[C@]2(C(=O)O)C1 | i | i | -4% | 5% | i | . | . | . | .
Cc1ccc(CN2CCn3c(nn(-c4ccc(C(F)(F)F)cc4)c3=O)C2)cc1 | i | ? | ? | 4% | -26% | . | . | . | .
O=C(Cc1ccc(F)cc1)N1CCC(Cc2nc(-c3ccc(F)cc3)no2)CC1 | i | ? | ? | 13µM* | -4% | 14µM* | 14µM* | 3% | 11µM*
